# According to the supplement of paper PMC4466140:
# B1: unnamed (peptide)
# chain: RSLRKRPTSPSISGS
# B2: unnamed (peptide)
# chain: RRGPAPPPPPRASRP
# Columns and labels:
# Assay in all cases: SPOT peptide array binding signal intensity (averaged, normalized) (arbitrary units (background-subtracted, floor 0; scale differs between SH3 domains)); higher = stronger binding of the SH3 domain to the peptide
# CaNbp2 = target: CaNbp2
# Procedure, shortened: (§1)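 GST-fused SH3 domains from four yeast species were expressed in E. coli BL21(DE3), purified on glutathione Sepharose and incubated at 10 μg/ml overnight at 4°C in TBS-based blocking buffer on cellulose membranes carrying synthetic 15-mer peptides, with cysteines replaced by serines. Bound protein was detected with anti-GST antibody, an HRP anti-mouse secondary and luminol, then imaged and quantified with Genespotter. Binding signal is the normalized, background-subtracted spot intensity averaged over replicates, in arbitrary units that differ between domains.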
# CaRvs167 = target: CaRvs167
# Procedure, shortened: as §1
# CaRvs167-3 = target: CaRvs167-3
# Procedure, shortened: as §1
# CaSho1 = target: CaSho1
# Procedure, shortened: as §1
# CaSla1-D1-D2 = target: CaSla1-D1-D2
# Procedure, shortened: as §1
# CaSla1-D3 = target: CaSla1-D3
# Procedure, shortened: as §1
# ScAbp1 = target: ScAbp1
# Procedure, shortened: as §1
# ScBbc1 = target: ScBbc1
# Procedure, shortened: as §1
# ScBem1-D1 = target: ScBem1-D1
# Procedure, shortened: as §1
# ScBzz1-D1 = target: ScBzz1-D1
# Procedure, shortened: as §1
# ScBzz1-D2 = target: ScBzz1-D2
# Procedure, shortened: as §1
# ScCyk3 = target: ScCyk3
# Procedure, shortened: as §1
# ScFus1 = target: ScFus1
# Procedure, shortened: as §1
# ScHof1 = target: ScHof1
# Procedure, shortened: as §1
# ScHse1 = target: ScHse1
# Procedure, shortened: as §1
# ScLsb1 = target: ScLsb1
# Procedure, shortened: as §1
# ScLsb2 = target: ScLsb2
# Procedure, shortened: as §1
# ScLsb3 = target: ScLsb3
# Procedure, shortened: as §1
# ScLsb4 = target: ScLsb4
# Procedure, shortened: as §1
# ScMyo3 = target: ScMyo3
# Procedure, shortened: as §1
# ScMyo5 = target: ScMyo5
# Procedure, shortened: as §1
# ScNbp2 = target: ScNbp2
# Procedure, shortened: as §1
# ScPex13 = target: ScPex13
# Procedure, shortened: as §1
# ScRvs167 = target: ScRvs167
# Procedure, shortened: as §1
# ScSho1 = target: ScSho1
# Procedure, shortened: as §1
# ScSla1-D1-D2 = target: ScSla1-D1-D2
# Procedure, shortened: as §1
# ScSla1-D3 = target: ScSla1-D3
# Procedure, shortened: as §1
# SpAbp1-D1 = target: SpAbp1-D1
# Procedure, shortened: as §1
# SpBbc1 = target: SpBbc1
# Procedure, shortened: as §1
# SpBzz1-D1 = target: SpBzz1-D1
# Procedure, shortened: as §1
# SpBzz1-D2 = target: SpBzz1-D2
# Procedure, shortened: as §1
# SpCyk3 = target: SpCyk3
# Procedure, shortened: as §1
# SpHof1 = target: SpHof1
# Procedure, shortened: as §1
# SpHof1-2 = target: SpHof1-2
# Procedure, shortened: as §1
# SpHof1-3 = target: SpHof1-3
# Procedure, shortened: as §1
# SpHse1 = target: SpHse1
# Procedure, shortened: as §1
# SpLsb1 = target: SpLsb1
# Procedure, shortened: as §1
# SpLsb4 = target: SpLsb4
# Procedure, shortened: as §1
# SpMyo1 = target: SpMyo1
# Procedure, shortened: as §1
# SpNbp2 = target: SpNbp2
# Procedure, shortened: as §1
# SpPex13 = target: SpPex13
# Procedure, shortened: as §1
# SpRvs167 = target: SpRvs167
# Procedure, shortened: as §1
# SpSla1-D1-D2 = target: SpSla1-D1-D2
# Procedure, shortened: as §1
# SpSla1-D3 = target: SpSla1-D3
# Procedure, shortened: as §1
# AgAbp1 = target: AgAbp1
# Procedure, shortened: as §1
# AgBbc1 = target: AgBbc1
# Procedure, shortened: as §1
# AgBem1-D1 = target: AgBem1-D1
# Procedure, shortened: as §1
# AgBzz1-D1 = target: AgBzz1-D1
# Procedure, shortened: as §1
# AgBzz1-D2 = target: AgBzz1-D2
# Procedure, shortened: as §1
# AgCyk3 = target: AgCyk3
# Procedure, shortened: as §1
# AgFus1 = target: AgFus1
# Procedure, shortened: as §1
# AgHof1 = target: AgHof1
# Procedure, shortened: as §1
# AgHse1 = target: AgHse1
# Procedure, shortened: as §1
# AgLsb1 = target: AgLsb1
# Procedure, shortened: as §1
# AgLsb4 = target: AgLsb4
# Procedure, shortened: as §1
# AgMyo5 = target: AgMyo5
# Procedure, shortened: as §1
# AgNbp2 = target: AgNbp2
# Procedure, shortened: as §1
# AgRvs167 = target: AgRvs167
# Procedure, shortened: as §1
# AgSho1 = target: AgSho1
# Procedure, shortened: as §1
# AgSla1-D1-D2 = target: AgSla1-D1-D2
# Procedure, shortened: as §1
# AgSla1-D3 = target: AgSla1-D3
# Procedure, shortened: as §1
# CaAbp1-D1 = target: CaAbp1-D1
# Procedure, shortened: as §1
# CaAbp1-D2 = target: CaAbp1-D2
# Procedure, shortened: as §1
# CaBbc1 = target: CaBbc1
# Procedure, shortened: as §1
# CaBem1-D1 = target: CaBem1-D1
# Procedure, shortened: as §1
# CaBzz1-D1 = target: CaBzz1-D1
# Procedure, shortened: as §1
# CaBzz1-D2 = target: CaBzz1-D2
# Procedure, shortened: as §1
# CaCyk3 = target: CaCyk3
# Procedure, shortened: as §1
# CaFus1 = target: CaFus1
# Procedure, shortened: as §1
# CaHof1 = target: CaHof1
# Procedure, shortened: as §1
# CaHse1 = target: CaHse1
# Procedure, shortened: as §1
# CaLsb1 = target: CaLsb1
# Procedure, shortened: as §1
# CaLsb4 = target: CaLsb4
# Procedure, shortened: as §1
# CaMyo5 = target: CaMyo5
# Procedure, shortened: as §1
binder,measurement,setting,value
B1,SPOT peptide array binding signal intensity,CaNbp2,1160
same,SPOT peptide array binding signal intensity,CaRvs167,27.5
same,SPOT peptide array binding signal intensity,CaRvs167-3,210
same,SPOT peptide array binding signal intensity,CaSho1,972
same,SPOT peptide array binding signal intensity,CaSla1-D1-D2,226
same,SPOT peptide array binding signal intensity,CaSla1-D3,1.5
same,SPOT peptide array binding signal intensity,ScAbp1,65
same,SPOT peptide array binding signal intensity,ScBbc1,94
same,SPOT peptide array binding signal intensity,ScBem1-D1,50.5
same,SPOT peptide array binding signal intensity,ScBzz1-D1,26.5
same,SPOT peptide array binding signal intensity,ScBzz1-D2,28
same,SPOT peptide array binding signal intensity,ScCyk3,294
same,SPOT peptide array binding signal intensity,ScFus1,488
same,SPOT peptide array binding signal intensity,ScHof1,1
same,SPOT peptide array binding signal intensity,ScHse1,1770
same,SPOT peptide array binding signal intensity,ScLsb1,54
same,SPOT peptide array binding signal intensity,ScLsb2,20
same,SPOT peptide array binding signal intensity,ScLsb3,1330
same,SPOT peptide array binding signal intensity,ScLsb4,27.5
same,SPOT peptide array binding signal intensity,ScMyo3,11
same,SPOT peptide array binding signal intensity,ScMyo5,3
same,SPOT peptide array binding signal intensity,ScNbp2,1530
same,SPOT peptide array binding signal intensity,ScPex13,3
same,SPOT peptide array binding signal intensity,ScRvs167,75.5
same,SPOT peptide array binding signal intensity,ScSho1,959
same,SPOT peptide array binding signal intensity,ScSla1-D1-D2,607
same,SPOT peptide array binding signal intensity,ScSla1-D3,30
same,SPOT peptide array binding signal intensity,SpAbp1-D1,477
same,SPOT peptide array binding signal intensity,SpBbc1,8
same,SPOT peptide array binding signal intensity,SpBzz1-D1,249
same,SPOT peptide array binding signal intensity,SpBzz1-D2,0.75
same,SPOT peptide array binding signal intensity,SpCyk3,13.5
same,SPOT peptide array binding signal intensity,SpHof1,428
same,SPOT peptide array binding signal intensity,SpHof1-2,43.8
same,SPOT peptide array binding signal intensity,SpHof1-3,730
same,SPOT peptide array binding signal intensity,SpHse1,621
same,SPOT peptide array binding signal intensity,SpLsb1,17.8
same,SPOT peptide array binding signal intensity,SpLsb4,776
same,SPOT peptide array binding signal intensity,SpMyo1,9
same,SPOT peptide array binding signal intensity,SpNbp2,2180
same,SPOT peptide array binding signal intensity,SpPex13,7
same,SPOT peptide array binding signal intensity,SpRvs167,10.8
same,SPOT peptide array binding signal intensity,SpSla1-D1-D2,5
same,SPOT peptide array binding signal intensity,SpSla1-D3,8
B2,SPOT peptide array binding signal intensity,AgAbp1,181
same,SPOT peptide array binding signal intensity,AgBbc1,646
same,SPOT peptide array binding signal intensity,AgBem1-D1,410
same,SPOT peptide array binding signal intensity,AgBzz1-D1,582
same,SPOT peptide array binding signal intensity,AgBzz1-D2,164
same,SPOT peptide array binding signal intensity,AgCyk3,2
same,SPOT peptide array binding signal intensity,AgFus1,23
same,SPOT peptide array binding signal intensity,AgHof1,63.8
same,SPOT peptide array binding signal intensity,AgHse1,32.5
same,SPOT peptide array binding signal intensity,AgLsb1,80.2
same,SPOT peptide array binding signal intensity,AgLsb4,485
same,SPOT peptide array binding signal intensity,AgMyo5,89
same,SPOT peptide array binding signal intensity,AgNbp2,205
same,SPOT peptide array binding signal intensity,AgRvs167,339
same,SPOT peptide array binding signal intensity,AgSho1,13
same,SPOT peptide array binding signal intensity,AgSla1-D1-D2,21
same,SPOT peptide array binding signal intensity,AgSla1-D3,14
same,SPOT peptide array binding signal intensity,CaAbp1-D1,1290
same,SPOT peptide array binding signal intensity,CaAbp1-D2,281
same,SPOT peptide array binding signal intensity,CaBbc1,1160
same,SPOT peptide array binding signal intensity,CaBem1-D1,1890
same,SPOT peptide array binding signal intensity,CaBzz1-D1,3450
same,SPOT peptide array binding signal intensity,CaBzz1-D2,2600
same,SPOT peptide array binding signal intensity,CaCyk3,216
same,SPOT peptide array binding signal intensity,CaFus1,124
same,SPOT peptide array binding signal intensity,CaHof1,6.5
same,SPOT peptide array binding signal intensity,CaHse1,6.75
same,SPOT peptide array binding signal intensity,CaLsb1,0.75
same,SPOT peptide array binding signal intensity,CaLsb4,1000
same,SPOT peptide array binding signal intensity,CaMyo5,9
same,SPOT peptide array binding signal intensity,CaNbp2,209
same,SPOT peptide array binding signal intensity,CaRvs167,805
same,SPOT peptide array binding signal intensity,CaRvs167-3,11
same,SPOT peptide array binding signal intensity,CaSho1,18.5
same,SPOT peptide array binding signal intensity,CaSla1-D1-D2,2130
same,SPOT peptide array binding signal intensity,CaSla1-D3,143
same,SPOT peptide array binding signal intensity,ScAbp1,272
same,SPOT peptide array binding signal intensity,ScBbc1,150
same,SPOT peptide array binding signal intensity,ScBem1-D1,6
same,SPOT peptide array binding signal intensity,ScBzz1-D1,457
same,SPOT peptide array binding signal intensity,ScBzz1-D2,68.5
same,SPOT peptide array binding signal intensity,ScCyk3,16
same,SPOT peptide array binding signal intensity,ScFus1,12.5
same,SPOT peptide array binding signal intensity,ScHof1,12.2
same,SPOT peptide array binding signal intensity,ScHse1,28.5
same,SPOT peptide array binding signal intensity,ScLsb1,132
same,SPOT peptide array binding signal intensity,ScLsb2,54
same,SPOT peptide array binding signal intensity,ScLsb3,1380
same,SPOT peptide array binding signal intensity,ScLsb4,892
same,SPOT peptide array binding signal intensity,ScMyo3,160
same,SPOT peptide array binding signal intensity,ScMyo5,279
same,SPOT peptide array binding signal intensity,ScNbp2,158
same,SPOT peptide array binding signal intensity,ScPex13,1150
same,SPOT peptide array binding signal intensity,ScRvs167,2010
same,SPOT peptide array binding signal intensity,ScSho1,668
same,SPOT peptide array binding signal intensity,ScSla1-D1-D2,4710
same,SPOT peptide array binding signal intensity,ScSla1-D3,8.25
same,SPOT peptide array binding signal intensity,SpAbp1-D1,726
same,SPOT peptide array binding signal intensity,SpBbc1,24
same,SPOT peptide array binding signal intensity,SpBzz1-D1,1820
same,SPOT peptide array binding signal intensity,SpBzz1-D2,340
same,SPOT peptide array binding signal intensity,SpCyk3,13
same,SPOT peptide array binding signal intensity,SpHof1,52
same,SPOT peptide array binding signal intensity,SpHof1-2,27.8
same,SPOT peptide array binding signal intensity,SpHof1-3,420
same,SPOT peptide array binding signal intensity,SpHse1,37.8
same,SPOT peptide array binding signal intensity,SpLsb1,107
same,SPOT peptide array binding signal intensity,SpLsb4,1730
same,SPOT peptide array binding signal intensity,SpMyo1,391
same,SPOT peptide array binding signal intensity,SpNbp2,15.5
same,SPOT peptide array binding signal intensity,SpPex13,2
same,SPOT peptide array binding signal intensity,SpRvs167,2270
same,SPOT peptide array binding signal intensity,SpSla1-D1-D2,571
same,SPOT peptide array binding signal intensity,SpSla1-D3,≤ 0
